# Screening data as filed in PubChem BioAssay.
# Only a selection was taken, and hits are over-represented in it overall.
# HIV RNase H inh-1: inhibitors of HIV-1 reverse transcriptase RNase H; P04585; RT-RNase H RNA/DNA duplex cleavage, fluorescence; inhibition, % at 10 µM; hit rate 1.9% among 65,000; in the data active = inhibition above about 50%
# HIV RNase H inh-2: confirmation of HIV-1 reverse transcriptase RNase H inhibitors; AID 651; inhibition, % at 10 µM; Recombinant RT RNase H, fluorescent RNA/DNA duplex cleavage; hit rate 39% among 1,000; shares compounds with HIV RNase H inh-1; in the data active = inhibition above about 48%; inconclusive = no clear call, values can overlap the other calls
# * hit, by the source's call; ? = inconclusive.
SMILES,HIV RNase H inh-1,others
CCCC(=O)Nc1ccc(N2CCN(CC)CC2)c(Cl)c1,81*,HIV RNase H inh-2=7
O=c1c2ccccc2sn1-c1ccc(S(=O)(=O)N2CCCC2)cc1,79*,HIV RNase H inh-2=27
O=C(CCN1C(=O)c2ccccc2C1=O)Nc1ccc(F)cc1,-6,
CCc1cccc(NC2c3ccccc3C(=O)N2c2cccnc2)c1 (stereo not given),-2,
CC(C)(C)c1ccc(C(=O)Nc2nonc2-c2nc3ccccc3[nH]2)cc1,60*,HIV RNase H inh-2=?
O=C(Nc1nnc(-c2ccccc2)s1)c1ccc(Cl)c(S(=O)(=O)N2CCOCC2)c1,6,
CC(C)(C)c1cc(C(c2cccnc2)N2CCN(CCO)CC2)cc(C(C)(C)C)c1O (stereo not given),83*,HIV RNase H inh-2=-5
CC1(C)NC(=O)N(CC(O)CN2CCCCC2)C1=O (stereo not given),1,
CCCC(c1nnnn1CCOC)N1CCN(c2cccc(OC)c2)CC1 (stereo not given),-21,
O=C(O)CCC(=O)OCC1CCCO1 (stereo not given),-5,
CCC1(C)Cc2c(sc3c2c(=O)n(C)c2nnc(SCc4ccc5c(c4)OCO5)n32)CO1 (stereo not given),58*,HIV RNase H inh-2=75*
CCn1c(CNC(=O)Cc2ccc(OC)cc2)nnc1SCC(=O)Nc1nccs1,3,
Nc1n[nH]c(S(=O)(=O)CCCc2ccccc2)n1,-8,
Cc1nn(Cc2ccccc2)c(N)c1-c1ccccc1,-4,
Cc1cc(Nc2cccc(C)c2C)n2nc(C)nc2n1,-17,
CCN1CCN(C(=O)c2ccc3c(=O)n(CCC4=CCCCC4)c(=O)[nH]c3c2)CC1,-26,
Oc1ccc(CC2CC3CCN2CC3)cc1O (stereo not given),8,
CCc1nc(SCc2cccnc2)[nH]c(=O)c1C,1,
Cc1cc(C)cc(N(CC(=O)NCc2cccnc2)S(C)(=O)=O)c1,-9,
Cc1ccc(-c2nnn(CC(=O)Nc3cccc4c3CCCC4)n2)o1,71*,HIV RNase H inh-2=7
CC1(c2cccs2)CC(c2cccs2)=C(C#N)C(=O)N1 (stereo not given),-21,
O=C1C2CC=CCC2C(=O)N1c1ccc(Cc2ccncc2)cc1 (stereo not given),-3,
OCCn1c(CSc2nc3ccccc3n2CCO)nc2ccccc21,-6,
Cc1cc(C)c(C(=O)CSc2n[nH]c(=O)n2C2CC2)cc1C,13,
CCOC(=O)CSc1nc2ccccc2c(=O)n1CC1CCC(C(=O)NCc2ccco2)CC1 (stereo not given),40,
SMILES,HIV RNase H inh-1,others
O=C(Nc1sc2c(c1C(=O)NC1CC1)CCCCCC2)c1ccco1,29,
Cc1nc(SC2CC(=O)N(c3ccccc3)C2=O)nc2c1CCCC2 (stereo not given),1,
COc1ccccc1OCc1nc(Cc2ccc(Cl)cc2)no1,-41,
COC(=O)c1c(NC(=O)CSc2n[nH]c(N)n2)sc(C)c1C,-18,
O=S(=O)(c1ccc2nc(-c3ccco3)c(-c3ccco3)nc2c1)N1CCOCC1,76*,HIV RNase H inh-2=26
CCC(C)Sc1nc2c(c(=O)[nH]c(=O)n2C)n1Cc1ccc(Cl)cc1 (stereo not given),15,
C=CCn1sc(N)c(C(=O)OCC)c1=S,-3,
CCOC(=O)c1cc2sc(C)cc2n1CC(=O)Nc1ccc2c(c1)OCCO2,58*,HIV RNase H inh-2=?
COCCn1c(C)cc(C(=O)CSc2nc(C)cc(C)c2C#N)c1C,-61,
CCN1C(=O)N(CC)C2C1N(C(C)=O)C(=O)N2C(C)=O (stereo not given),-4,
Cc1ccc(C2C(C#N)=C(N)Oc3nc(-c4ccccc4)[nH]c32)o1 (stereo not given),-8,
CCCc1[nH]nc2c1C(CCc1ccccc1)C(C#N)=C(N)O2 (stereo not given),-6,
COc1ccc(-n2c(Cc3cccn3C)nnc2SCC(=O)NCCc2ccccc2)cc1,-14,
CC(=O)c1ccc(N2CCCCCC2)c(F)c1,-50,
Cc1ccc(-c2noc(CSc3nnnn3C3CCCCC3)n2)cc1,-64,
CCOC(=O)c1ccc2c(c1)C1C=CCC1C(C(=O)O)N2 (stereo not given),52*,
CCOC(=O)CNC(=O)C(NC(=O)C1CCC(C)CC1)C(C)CC (stereo not given),0,
Cn1c(C(=O)N2CCc3ccccc32)cc2c(=O)n3ccccc3nc21,-9,
CSc1nnc(-c2ccccc2)o1,-2,
Cc1noc(/C=C/N(C)C)c1S(=O)(=O)N1CCCC(C(=O)NCCC2=CCCCC2)C1 (stereo not given),-1,
Cc1ccc(OCC(O)CNS(=O)(=O)c2ccccc2C(=O)N2CCCCC2)cc1 (stereo not given),-2,
CCOC(=O)c1ccccc1NS(=O)(=O)c1ccccc1F,-93,
Cc1ccc(-c2cc(C(=O)NC3=NCCS3)c3cc(Br)ccc3n2)o1,95*,HIV RNase H inh-2=80*
COc1ccc(-n2nnnc2SCC(=O)c2cccc(OC)c2)cc1,-11,
COc1cc2c(cc1OC)CN(S(=O)(=O)c1ccc3c(c1)OCCO3)CC2,-3,
SMILES,HIV RNase H inh-1,others
CC1CCN(C(=O)CSc2nncn2-c2ccccn2)CC1,76*,HIV RNase H inh-2=37
C[C@@](Cc1ccc(O)c(O)c1)(NN)C(=O)O,3,
O=C(N1CCCC1)N1CCN(c2ncnc3c(-c4ccc(Cl)cc4)nsc23)CC1,3,
O=C(COC(=O)C1COc2ccccc2O1)Nc1ccc2c(c1)CCC2 (stereo not given),-10,
Cc1cccc(N2CCN(C(=O)c3ccncc3)CC2C)c1 (stereo not given),2,
O=C(O)c1cccc(S(=O)(=O)N2CCOCC2)c1,1,
CC(=O)C1=C(C)N=c2s/c(=C/c3ccc4c(c3)OCO4)c(=O)n2C1c1ccc(N(C)C)cc1 (stereo not given),45,
C=CCOC(=O)C1=C(C)Nc2nc3ccccc3n2C1c1ccncc1 (stereo not given),4,
Cc1cc(NC(=O)c2ccccc2Oc2ccccc2)no1,-4,
CCN1CCN(C(c2cccc(OC)c2)c2sc3nc(C)nn3c2O)CC1 (stereo not given),-28,
CN(C(=O)c1cccnc1)c1nnc(-c2ccccn2)s1,-5,
Cc1ccccc1-n1c(SC/C(O)=C(\C#N)c2nc3ccccc3[nH]2)nnc1-c1ccncc1,14,
CCN1C(=O)Cc2cc(S(=O)(=O)N3CCOCC3)ccc21,-2,
c1ccc2c(c1)CCN(CCCNc1nc3ccccc3n3cnnc13)C2,-22,
Cc1nc2sccn2c1-c1nc(C2CC2)c(C(=O)c2ccc3c(c2)NC(=O)CO3)s1,-10,
COc1ccc(-c2ccc(-c3noc(C(C)C)n3)c(OC)n2)cc1,0,
Cc1c(NC(=O)COc2ncnc3ccccc23)c(=O)n(-c2ccccc2)n1C,-14,
Cc1cc(NC(=O)CSc2nnc(C(C)N(C)C)n2Cc2ccccc2)no1 (stereo not given),5,
COc1cccc(C=Nc2ccc3c(c2)OCCO3)c1O,-2,
CC(C)Cn1c(N)c(C(=O)COC(=O)C2=COCCO2)c(=O)n(C)c1=O,20,
CCCCSc1nc2c(cc1C#N)CCC2,-33,
Cc1cc(-c2ccco2)c(C#N)c2nc3ccccc3n12,-41,
O=C(CCn1cccc1)NCCc1ccc(Cl)cc1,-9,
Cc1cc(=O)[nH]c(SCC(=O)C23CC4CC(CC(C4)C2)C3)c1C#N,61*,HIV RNase H inh-2=12
Cc1ccc(-c2cc(C(F)(F)F)n3ncc(C(=O)NCc4ccco4)c3n2)cc1,63*,HIV RNase H inh-2=42
c1cncc(-c2nc(-c3ccc4c(c3)OCO4)cs2)c1,-42,
Brc1ccccc1-c1nnc2sc(-c3ccc4c(c3)OCCO4)nn12,-86,
COc1ccccc1N(O)C1CC(=O)N(c2ccc(Br)cc2)C1=O (stereo not given),68*,HIV RNase H inh-2=25
